Values joined by “and” are separate entries in the source; they are usually repeats but may differ in a detail not shown here. Equal values may be shown once. Values without a mark were called inactive. Records with an inconclusive call do not appear. Active and inactive are the calls of the source. Unless noted, calls come from the whole dose curve.
Test: qHTS assay to identify small molecule agonists of the hypoxia (HIF-1) signaling pathway (AID 1224846; active = well fitted activation curve with a large enough effect in the signal ratio in the repeat runs, not every such curve was filed as active; the % refers to the signal ratio)
Conditions: HRE-bla ME-180 cells, beta-lactamase ratio, 17 h; series mostly up to 76.8 µM; activation: at the top concentration
Method in brief: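 Measured by blue/green FRET after loading CCF4-AM: beta-lactamase expressed from a hypoxia response element in ME-180 cells. Test agents were delivered in DMSO and left 17 hrs; cells had been plated 5 hrs earlier in low-serum (0.5% dialyzed FBS) medium.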
% is set by controls: 0 for no effect and ±100 for the full control effect.

| Compound | activation |
| --- | --- |
| C=COC(C)=O | 0.51% |
| CN1C(=O)NC(=O)C(C)(C2=CCCCC2)C1=O (stereo unspecified) | -1.25% [at 35.5 µM] |
| CCCCCC[N+](=O)[O-] | -0.0202% |
| O=C(NC(=O)c1c(F)cccc1F)Nc1ccc(OC(F)(F)C(F)OC(F)(F)F)c(Cl)c1 (stereo unspecified) | 3.09% [at 35.5 µM] |
| COc1c(C(C)(C)C)cc([N+](=O)[O-])c(C)c1[N+](=O)[O-] | 0.168% |

Test: qHTS assay to identify small molecule agonists of H2AX - cell viability counter screen (AID 1224847);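 note: wild-type CHO-K1 cells; top concentration of the series differs between compounds; nearly all actives have a fitted effect of over 30% in size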
Conditions: CHO-K1 viability, CellTiter-Glo luminescence, 3 h; series mostly up to 154 µM; activity change, negative = cytotoxicity: at the top concentration
Method in brief: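 CHO-K1 wt, 1000 cells/well, o/n 37C; cpds 15 conc, 3 h 37C, 0.76% DMSO; CellTiter-Glo, 30 min RT, luminescence.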

| Compound | activity change, negative = cytotoxicity |
| --- | --- |
| CC(=O)CCC(C)=O | 0.872% |
| CCc1ccc(C(=O)NN(C(=O)c2cc(C)cc(C)c2)C(C)(C)C)cc1 | -6.4% |
| CCO[C@H]1O[C@@H]2OC3(C)CC[C@H]4[C@H](C)CC[C@@H]([C@H]1C)[C@@]24OO3 | -10.8% [at 70.9 µM] |
| BrCCCCBr | 1.78% |
| c1cc2ccc3cccc4ccc(c1)c2c34 | -1.5% |
| C[C@@H]1CC[C@H]2[C@@H](C)C(=O)O[C@@H]3O[C@@]4(C)CC[C@@H]1[C@]32OO4 | -2.16% [at 70.9 µM] |
| CC(C)N(CCC(C(N)=O)(c1ccccc1)c1ccccn1)C(C)C (stereo unspecified) | 2.35% [at 70.9 µM] |
| C#CCOC(C(=O)OCCN(C)C)(c1ccccc1)c1ccccc1 | -1.8% [at 70.9 µM] |
| c1ccc(C2CC2)c(OCC2=NCCN2)c1 | -0.046% [at 70.9 µM] |
| Clc1cccc(SC2CCNCC2)n1 | -0.862% [at 70.9 µM] |
| CCCCCCCCCCOC(=O)c1ccccc1C(=O)OCCCCCCCCCC | 0.834% |
| [O-][Cl+]O | 1.03% |
| c1ccc(CN2CCNCC2)cc1 | -2.94% [at 401 µM] |
| OCCCBr | -1.3% |
| O=C(CBr)Nc1ccc(Cl)cc1C(=O)c1ccccc1F | 2.7% [at 70.9 µM] |
| NCCCNCCCN | -7.24% |
| C=C(C#N)CCC#N | 1.17% |
| C=CCN1CC[C@]23c4c5ccc(O)c4O[C@H]2C(=O)CC[C@@]3(O)[C@H]1C5 | 8.5% [at 70.9 µM] |
| CCCCCCC#N | -1.57% |
| CO[C@@H]1[C@H](OC(=O)NC(=O)CCl)CC[C@]2(CO2)[C@H]1[C@@]1(C)O[C@@H]1CC=C(C)C | 2.72% [at 31.6 µM] |
| O=C1c2ccccc2C(=O)C1C(=O)C(c1ccccc1)c1ccccc1 | 0.755% [at 70.9 µM] |
| CN1[C@@H]2CC[C@H]1CC(OC(=O)c1cc(Cl)cc(Cl)c1)C2 (stereo partly specified) | 0.342% [at 70.9 µM] |
| C=COC(C)=O | 0.511% |
| CN1C(=O)NC(=O)C(C)(C2=CCCCC2)C1=O (stereo unspecified) | -1.93% [at 70.9 µM] |
| CCCCCC[N+](=O)[O-] | -0.413% |
| O=C(NC(=O)c1c(F)cccc1F)Nc1ccc(OC(F)(F)C(F)OC(F)(F)F)c(Cl)c1 (stereo unspecified) | -2.94% [at 70.9 µM] |
| COc1c(C(C)(C)C)cc([N+](=O)[O-])c(C)c1[N+](=O)[O-] | 1.47% |

Test: qHTS assay to identify small molecule antagonists of the estrogen related receptor (ERR) signaling pathway from Tox21 library (AID 1224848; active = well fitted inhibition curve with a large enough effect in the repeat runs; note: nearly all actives have a fitted effect of over 50% in size; note: potency is the fitted concentration of half-maximal effect)
Conditions: ERR reporter cell line, luciferase antagonist mode, 18 h; series mostly up to 92.4 µM; activity, negative = inhibition: at the top concentration
Method in brief: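 Cells: ERR line, 2,000/well; 6 h preincubation 37 C/5% CO2. Cpd in DMSO via pin tool; 18 h, 37 C. ONE-Glo, 30 min RT, luminescence.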

| Compound | Potency | activity, negative = inhibition |
| --- | --- | --- |
| CCO[C@H]1O[C@@H]2OC3(C)CC[C@H]4[C@H](C)CC[C@@H]([C@H]1C)[C@@]24OO3 | 0.531 µM (active) | – |
| CC(C)N(CCC(C(N)=O)(c1ccccc1)c1ccccn1)C(C)C (stereo unspecified) | – | 3.77% [at 42.5 µM] |
| c1ccc(C2CC2)c(OCC2=NCCN2)c1 | – | 9.11% [at 42.5 µM] |
| Clc1cccc(SC2CCNCC2)n1 | – | 1.59% [at 42.5 µM] |
| OCCCBr | – | -0.631% |
| C/C(=C\c1ccccc1)[N+](=O)[O-] | 24.3 µM (active) | – |
| O=C(CBr)Nc1ccc(Cl)cc1C(=O)c1ccccc1F | – | -21% [at 42.5 µM] |
| C=C(C#N)CCC#N | – | 0.95% |
| O=[N+]([O-])C(Br)(CO)CO | – | 29.3% |

Test: qHTS assay to identify small molecule agonists of the estrogen related receptor (ERR) signaling pathway from Tox21 library (AID 1224849); note: nearly all actives have a fitted effect of over 15% in size
Conditions: ERR reporter cell line, ONE-Glo luciferase, 18 h; at 92.4 µM (top of the series) unless noted
Method in brief: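 We plated ERR reporter cells, waited 6 h, added compounds in DMSO by pin tool and incubated them 18 h at 37 C. ONE-Glo was then added and luminescence read after 30 min.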

| Compound | activity change, positive = activation |
| --- | --- |
| CCCC(Cn1cncn1)c1ccc(Cl)cc1Cl (stereo unspecified) | -61.7% |
| CCc1ccc(C(=O)NN(C(=O)c2cc(C)cc(C)c2)C(C)(C)C)cc1 | -56.4% |
| CCO[C@H]1O[C@@H]2OC3(C)CC[C@H]4[C@H](C)CC[C@@H]([C@H]1C)[C@@]24OO3 | -53.8% [at 42.5 µM] |
| c1cc2ccc3cccc4ccc(c1)c2c34 | -47.4% |
| C[C@@H]1CC[C@H]2[C@@H](C)C(=O)O[C@@H]3O[C@@]4(C)CC[C@@H]1[C@]32OO4 | -38.3% [at 42.5 µM] |
| CC(C)N(CCC(C(N)=O)(c1ccccc1)c1ccccn1)C(C)C (stereo unspecified) | 2.39% [at 42.5 µM] |
| c1ccc(C2CC2)c(OCC2=NCCN2)c1 | 4.99% [at 42.5 µM] |
| Clc1cccc(SC2CCNCC2)n1 | 0.887% [at 42.5 µM] |
| CCCCCCCCCCOC(=O)c1ccccc1C(=O)OCCCCCCCCCC | 1.79% |
| [O-][Cl+]O | 8.47% |
| OCCCBr | -6.8% |
| C/C(=C\c1ccccc1)[N+](=O)[O-] | -68.3% |
| CNP(=O)(OC)Oc1ccc(C(C)(C)C)cc1Cl (stereo unspecified) | -37.4% |
| O=C(CBr)Nc1ccc(Cl)cc1C(=O)c1ccccc1F | -13.3% [at 42.5 µM] |
| Brc1ccc(Oc2ccccc2)cc1 | -18.4% and 0.436% |
| C=C(C#N)CCC#N | 0.822% |
| C=CCN1CC[C@]23c4c5ccc(O)c4O[C@H]2C(=O)CC[C@@]3(O)[C@H]1C5 | -6.24% [at 42.5 µM] |
| CO[C@@H]1[C@H](OC(=O)NC(=O)CCl)CC[C@]2(CO2)[C@H]1[C@@]1(C)O[C@@H]1CC=C(C)C | -4.67% [at 19 µM] |
| O=C1c2ccccc2C(=O)C1C(=O)C(c1ccccc1)c1ccccc1 | -7.49% [at 42.5 µM] |
| O=C(NC(=O)c1c(F)cccc1F)Nc1ccc(OC(F)(F)C(F)OC(F)(F)F)c(Cl)c1 (stereo unspecified) | -11.9% [at 42.5 µM] |

Source: PubChem BioAssay (Tox21)
